Activity calls are given as the source filed them. Rule for the calls: active = hit-call score of the fitted dose curve at least 0.9, where 1 is the maximum; inconclusive = response in the unintended direction; inactive = score below 0.9.

As a reminder, the AC50 is the concentration at which the activity in the assay is half-maximal.

The target of the assay is Estrogen receptor (Homo sapiens) (UniProt P03372). Kind of assay: OT_ERa_GFPERaERE_0120: Odyssey Thera (OT) 2-hour HeLa Transcription Induction Assay for Estrogen Receptor (AID 2283382). In a few lines: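 HeLa cells were dosed with test chemical and read 2 hours later for GFP-ERα/ERE-linked fluorescent protein induction by fluorescence microscopy. Gain-of-signal was fitted relative to DMSO baseline, quantified by high content image analysis.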
Chain of Estrogen receptor (Homo sapiens) (P03372 whole entry, looked up): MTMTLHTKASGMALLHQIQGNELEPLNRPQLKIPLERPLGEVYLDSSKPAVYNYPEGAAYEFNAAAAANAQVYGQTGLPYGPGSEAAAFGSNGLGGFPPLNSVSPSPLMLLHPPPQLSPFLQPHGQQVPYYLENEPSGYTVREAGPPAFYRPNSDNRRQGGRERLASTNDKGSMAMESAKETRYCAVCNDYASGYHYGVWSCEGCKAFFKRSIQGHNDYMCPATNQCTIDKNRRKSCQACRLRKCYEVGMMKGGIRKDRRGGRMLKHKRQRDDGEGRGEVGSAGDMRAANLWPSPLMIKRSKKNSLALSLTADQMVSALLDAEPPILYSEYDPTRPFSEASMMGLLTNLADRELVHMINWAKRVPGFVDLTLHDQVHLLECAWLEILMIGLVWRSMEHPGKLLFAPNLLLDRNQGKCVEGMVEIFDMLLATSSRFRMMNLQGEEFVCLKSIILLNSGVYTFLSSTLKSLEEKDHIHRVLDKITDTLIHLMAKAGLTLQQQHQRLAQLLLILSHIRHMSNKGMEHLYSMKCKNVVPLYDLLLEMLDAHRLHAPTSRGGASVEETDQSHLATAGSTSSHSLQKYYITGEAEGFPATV
With `CC(=O)N1CCN(c2ccc(OC[C@H]3CO[C@](Cn4ccnc4)(c4ccc(Cl)cc4Cl)O3)cc2)CC1`, the AC50 was 94 µM (active).

In the case of `O=c1ccc2ccccc2o1`, the outcome was inactive.

Regarding `CCCCCCCCCCCO`, the compound was classed as inactive.

On to `CCCCCCCCN(C)CCCCCCCC`, for which the compound was called inactive.

In the case of `Cc1cccc2ccccc12`, the result was inactive.

Turning to `CCCCCCCCOc1ccc(C(=O)c2ccccc2)c(O)c1`, the call was inactive.

As to `CCCCCCCCCCCCO`, the outcome was inactive.

As to `Cc1cc2c(cc1C(F)(F)F)N(C(=O)Nc1ccc(Oc3cccnc3C)nc1)CC2`, the compound was classed as inactive.

Regarding `OC12N=C(c3ccccc3)SC1Cc1cc(Cl)ccc12` (configuration not stated), the outcome was inactive.

On to `Cc1ccc2oc(CN(Cc3ccccc3)C(=O)Nc3c(F)cc(F)cc3F)c(-c3ccc(Cl)cc3)c2c1`, for which the outcome was inactive.

Turning to `Clc1ccccc1C(c1ccccc1)(c1ccccc1)n1ccnc1`, the outcome was inactive.

For `NC(=O)c1nc(-c2cccc(-c3cc(F)ccc3OCC(F)(F)C(F)(F)F)c2)n[nH]1`, the outcome was inactive.

Regarding `COc1cccc([C@H](O)C2CCN(CCc3ccc(F)cc3)CC2)c1OC`, the call was inactive.

Regarding `CCO[Si](CCCNC(N)=O)(OCC)OCC`, the call was inactive.

On to `CC[C@@H]1C[C@H](N(Cc2cc(C(F)(F)F)cc(C(F)(F)F)c2)C(C)=O)c2cc(C(F)(F)F)ccc2N1C(=O)OC(C)C`, for which the outcome was inactive.

With `O=C=NCCCCCCN=C=O`, the outcome was inactive.

With `O=C(OCCCCCCOC(=O)c1ccccc1)c1ccccc1`, the call was inactive.

Consider `O=C(O)c1ccccc1C(=O)OCc1ccccc1`, for which the compound was classed as inactive.

With `O=c1[nH]sc2ccccc12`, the result was inactive.

`OCCO`: the compound was classed as inactive.

Regarding `CCN(Cc1cccnc1)C(=O)c1cccc(Cl)c1[C@]1(C)C(=O)N(Cc2ccc(OC)cc2OC)c2ccc(Cl)cc21`, the outcome was inactive.

Regarding `Cc1ccc(C(C)C)cc1`, the result was inactive.

Take `CCN(Cc1cccc(S(=O)(=O)O)c1)c1ccc(C(=C2C=CC(=[N+](CC)Cc3cccc(S(=O)(=O)O)c3)C=C2)c2ccccc2S(=O)(=O)[O-])cc1`: the call was inactive.

Turning to `Cc1occc1C(=O)Nc1ccc(C(=O)N2CCC(F)(F)/C(=C\C(=O)N3CCC(N4CCCCC4)CC3)c3ccccc32)cc1`, the compound was called inactive.

With `Cc1cn([C@H]2C[C@H](N=[N+]=[N-])[C@@H](CO)O2)c(=O)[nH]c1=O`, the compound was called inactive.

With `CC(C)(C)c1cc(/C=C2\SC(N)=NC2=O)cc(C(C)(C)C)c1O`, the outcome was inactive.

In the case of `COCC(C)OCC(C)OCC(C)O` (configuration not stated), the compound was classed as inactive.
